According to PubChem BioAssay AID1159580 (chemical genetic matrix, 2015):
“And” between values parts separate entries of the source, which are not always exact repeats. Identical values can stand only once. The campaign covered roughly 5,500 compounds. About 2,000 (36%) were called active. Roughly 18% stayed inconclusive and do not appear here. Rule as the data show it: active = normalized growth mostly below about 0.91 (no sharp cut-off); inconclusive = no clear call, values can overlap the other calls; inactive = mostly above about 0.92. Some of the results follow.

Test: chemical genetic growth profiling, strain panel (AID 1159580);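 also: tested at 20 µM; growth read once vehicle control cultures reached saturation at 30 °C; 1 = growth at the plate median or of vehicle wells; lower values mean less growth of the strain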
Conditions: S. cerevisiae deletion strains, growth OD

Measured: normalized growth

CO[C@@]1(NC(=O)Cc2cccs2)C(=O)N2C(C(=O)O)=C(COC(N)=O)CS[C@@H]21
inactive: locus YAL013W, strain DEP1, stronger effect = lower value 1 | locus YAL021C, strain ccr4, stronger effect = lower value 0.939 | locus YAL026C, strain drs2, stronger effect = lower value 0.969 | locus YAL030W, strain snc1, stronger effect = lower value 0.982 | locus YBL061C, strain skt5, stronger effect = lower value 0.97 | locus YBR009C, strain hhf1, stronger effect = lower value 1.02 | locus YBR021W, strain FUR4, stronger effect = lower value 1.01 | locus YBR023C, strain chs3, stronger effect = lower value 0.971 | locus YBR171W, strain sec66, stronger effect = lower value 0.968 | locus YBR229C, strain ROT2, stronger effect = lower value 1.01 | locus YBR231C, strain swc5, stronger effect = lower value 1.03 | locus YBR279W, strain paf1, stronger effect = lower value 0.972 | locus YCL011C, strain gbp2, stronger effect = lower value 0.976 | locus YCL016C, strain dcc1, stronger effect = lower value 0.955 | locus YCL029C, strain bik1, stronger effect = lower value 0.995 | locus YCL069W, strain vba3, stronger effect = lower value 0.989 | locus YCR088W, strain abp1, stronger effect = lower value 0.975 | locus YDL005C, strain med2, stronger effect = lower value 0.981 | locus YDL035C, strain GPR1, stronger effect = lower value 1.01 | locus YDL040C, strain nat1, stronger effect = lower value 0.981 | locus YDL074C, strain BRE1, stronger effect = lower value 1.02 | locus YDL101C, strain DUN1, stronger effect = lower value 1.01 | locus YDL134C, strain PPH21, stronger effect = lower value 1 | locus YDL185W, strain tfp1, stronger effect = lower value 0.994 | locus YDL192W, strain arf1, stronger effect = lower value 1 | locus YDR001C, strain nth1, stronger effect = lower value 0.971 | locus YDR069C, strain doa4, stronger effect = lower value 0.963 | locus YDR101C, strain arx1, stronger effect = lower value 0.984 | locus YDR137W, strain rgp1, stronger effect = lower value 0.94 | locus YDR150W, strain NUM1, stronger effect = lower value 1.01 | locus YDR159W, strain sac3, stronger effect = lower value 0.943 | locus YDR162C, strain NBP2, stronger effect = lower value 1 | locus YDR195W, strain ref2 0.98 | locus YDR297W, strain sur2, stronger effect = lower value 0.998 | locus YDR318W, strain mcm21, stronger effect = lower value 0.992 | locus YDR334W, strain swr1, stronger effect = lower value 0.97 | locus YDR335W, strain msn5, stronger effect = lower value 0.955 | locus YDR388W, stronger effect = lower value 0.99 | locus YDR392W, strain spt3, stronger effect = lower value 0.838 | locus YDR502C, strain sam2, stronger effect = lower value 0.991 | locus YEL003W, strain gim4, stronger effect = lower value 0.983 | locus YEL037C, strain rad23, stronger effect = lower value 0.97 | locus YEL061C, strain CIN8 (second series), stronger effect = lower value 0.976 | locus YEL061C, strain CIN8, stronger effect = lower value 1.01 | locus YER015W, strain faa2, stronger effect = lower value 0.99 | locus YER016W, strain bim1, stronger effect = lower value 0.949 | locus YER110C, stronger effect = lower value 0.997 | locus YER111C, strain swi4, stronger effect = lower value 0.96 | locus YER155C, strain BEM2 (second series), stronger effect = lower value 0.977 | locus YER155C, strain BEM2, stronger effect = lower value 1 | locus YER167W, strain BCK2, stronger effect = lower value 1 | locus YFR010W, strain ubp6, stronger effect = lower value 1.01 | locus YGL078C, strain dbp3, stronger effect = lower value 0.986 | locus YGL086W, strain mad1, stronger effect = lower value 0.987 | locus YGL167C, strain pmr1, stronger effect = lower value 0.978 | locus YGL173C, strain kem1, stronger effect = lower value 0.987 | locus YGL227W, strain vid30, stronger effect = lower value 0.98 | locus YGL240W, strain doc1, stronger effect = lower value 1 | locus YGL248W, strain PDE1, stronger effect = lower value 1.01 | locus YGL253W, strain hxk2, stronger effect = lower value 0.978 | locus YGR078C, strain PAC10, stronger effect = lower value 1.01 | locus YGR135W, strain pre9, stronger effect = lower value 0.989 | locus YGR252W, strain gcn5, stronger effect = lower value 0.982 | locus YHR013C, strain ard1, stronger effect = lower value 0.935 | locus YHR027C, strain rpn1, stronger effect = lower value 1.01 | locus YHR030C, strain SLT2, stronger effect = lower value 1.01 and 1.08 | locus YHR079C, strain IRE1 (second series), stronger effect = lower value 0.995 | locus YHR079C, strain IRE1, stronger effect = lower value 1.08 | locus YHR094C, strain hxt1, stronger effect = lower value 0.984 | locus YHR129C, strain ARP1, stronger effect = lower value 1 | locus YHR142W, strain chs7, stronger effect = lower value 0.936 | locus YHR200W, strain rpn10, stronger effect = lower value 0.994 | locus YIL066C, strain RNR3, stronger effect = lower value 1.01 | locus YIL073C, strain SPO22, stronger effect = lower value 1.01 | locus YIL125W, strain kgd1, stronger effect = lower value 0.995 | locus YIR030C, strain dcg1, stronger effect = lower value 0.996 | locus YJL092W, strain hpr5, stronger effect = lower value 0.989 | locus YJL095W, strain BCK1 (second series), stronger effect = lower value 0.967 | locus YJL095W, strain BCK1, stronger effect = lower value 1.01 and 1.06 | locus YJL115W, strain asf1, stronger effect = lower value 0.969 | locus YJL129C, strain trk1, stronger effect = lower value 0.914 | locus YJL134W, strain LCB3, stronger effect = lower value 1.01 | locus YJL154C, strain vps35, stronger effect = lower value 0.973 | locus YJL164C, strain tpk1, stronger effect = lower value 0.98 | locus YJL166W, strain qcr8, stronger effect = lower value 0.987 | locus YJL168C, strain set2, stronger effect = lower value 0.992 | locus YJL187C, strain SWE1 (second series), stronger effect = lower value 1.01 | locus YJR043C, strain POL32, stronger effect = lower value 0.986
